Test results reported in PubChem BioAssay (NCI).
The panel holds about 79,000 compounds, 15% with a hit somewhere; the sample as a whole holds those more often. Cut-off read from the data, not from the text of the source: active = growth inhibition above about 70%; inactive = the rest.

Columns and labels:
[1] = NCI Yeast Anticancer Drug Screen. Data for the rad50 strain (AID 155);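 note: 0% = growth of vehicle-only cultures of the same strain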; conditions: S. cerevisiae rad50 strain growth inhibition; at 50.0 µM; stronger effect = higher value
Procedure, shortened: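 Growth of the mutant yeast was measured after compound exposure and referenced to vehicle-treated cultures.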

[2] = NCI Yeast Anticancer Drug Screen. Data for the mec2-1 strain (AID 157); conditions: S. cerevisiae mec2-1 strain, at 50.0 µM, stronger effect = higher value
Procedure, shortened: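 Cells of the genetically defined mec2-1 yeast strain are incubated with test compound. Inhibition of growth is calculated against vehicle-treated controls.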

[3] = NCI Yeast Anticancer Drug Screen. Data for the sgs1 mgt1 strain (AID 161);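 note: 0% = growth of cultures given vehicle only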; conditions: S. cerevisiae sgs1 mgt1 strain, at 50.0 µM, stronger effect = higher value
Procedure, shortened: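 Inhibition of yeast growth, normalised to vehicle-treated controls, is reported for a strain bearing genetic alterations in DNA damage repair.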

[4] = NCI Yeast Anticancer Drug Screen. Data for the cln2 rad14 strain (AID 165);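 note: 0% = growth equal to vehicle treated cultures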; conditions: S. cerevisiae cln2 rad14 strain, at 50.0 µM, stronger effect = higher value
Procedure, shortened: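 The screen exposed genetically defined yeast (cln2 rad14) to test compounds and scored growth inhibition relative to vehicle-treated controls.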

[5] = NCI Yeast Anticancer Drug Screen. Data for the bub3 strain (AID 167); conditions: S. cerevisiae bub3 mutant strain, at 50.0 µM, stronger effect = higher value
Procedure, shortened: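 Whole-cell yeast assay. The mutant strain was incubated with compounds, and growth inhibition was determined by comparison with vehicle-treated cells.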

[6] = NCI Yeast Anticancer Drug Screen. Data for the mlh1 rad18 strain (AID 175); conditions: S. cerevisiae mlh1 rad18 strain growth inhibition; at 50.0 µM; stronger effect = higher value
Procedure, shortened: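 Compound-treated yeast growth, normalised to vehicle controls. Strain bears defined DNA repair mutations.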

Measured: growth inhibition

O=c1[nH]cnc2c1sc(=S)n2-c1ccccc1
inactive: [1] 7.15% | [2] -10.5% | [3] 10.2% | [4] 6.7% | [5] -12.3% | [6] -2.4%

C=CCOC(=O)COC(=O)C(C)(C)OC(C)=O
inactive: [1] -3.35% | [2] 10.3% | [3] -1.7% | [4] 10.9% | [5] 12.6% | [6] -5.9%

CN1C(=O)N(C)C2=NC(=O)N(C)C2(C(Cl)(Cl)Cl)C1=O (stereo unspecified)
inactive: [1] 45.3% | [2] 32.2% | [3] 47.4% | [4] 24.6% | [5] 21.6% | [6] 58%

CCOC(=O)C(C)F (stereo unspecified)
inactive: [1] 6.1% | [2] -26.1% | [3] 1.55% | [4] -1.15% | [5] -8.45% | [6] 3.75%

Oc1c(Br)cc(Br)cc1/C=N/N=C/c1cc(Br)cc(Br)c1O
inactive: [1] -6.7% | [2] -20% | [3] -15.9% | [4] 0.2% | [5] -8.5% | [6] 7.5%

CNc1ccc(Cl)cc1C(N)=O
inactive: [1] 2.8% | [2] 6.9% | [3] 28.7% | [4] -3.25% | [5] 7.05% | [6] 19.9%

Cc1ccc2c(c1)CCC(=O)O2
inactive: [1] 11.4% | [2] 0% | [3] -1.75% | [4] -17.2% | [5] 10.4% | [6] 3.4%

COc1cc(C2c3cc4c(cc3OC(N3CCCCC3)C2C)OCO4)cc(OC)c1OC (stereo unspecified)
inactive: [1] -13.4% | [2] -20.1% | [3] -18.1% | [4] 0.15% | [5] -23.6% | [6] -12.6%

OC[C@@H]1C2CCC([C@@H]1CO)C2(Cc1ccccc1)Cc1ccccc1
inactive: [1] 5.9% | [2] 26.9% | [3] 9.45% | [4] -73% | [5] 4.95% | [6] -11.2%

Cc1ccc(S(=O)(=O)NNS(=O)(=O)c2ccc(C)cc2)cc1
inactive: [1] 5% | [2] 9.6% | [3] 26.9% | [4] -5.95% | [5] 12.7% | [6] 17.2%

CCCCOC(=O)/C(=C\c1cccc(OC)c1)NC(=O)c1ccccc1
inactive: [1] 15.8% | [2] 14.9% | [3] 28.5% | [4] 11.2% | [5] 58.2% | [6] 34.6%

O=C1OCCCC1(Cc1ccccc1)Cc1ccccc1
inactive: [1] 44.6% | [2] -7.7% | [3] 37.4% | [4] -16.1% | [5] 39.6% | [6] 16.5%

CCO/N=C(\C(=O)NO)c1ccccc1
inactive: [1] -6.35% | [2] 1.6% | [3] 1.5% | [4] -24.4% | [5] -1.9% | [6] 13.2%

COc1cc(OC)cc(Oc2nc3ccc(C(F)(F)F)cc3nc2-c2ccccc2)c1
inactive: [1] -33.1% | [2] -44.8% | [3] -7.85% | [4] -28.3% | [5] -27.4% | [6] -14.3%

C#CCNC(=O)NCCCC(NC(C)=O)C(=O)NCc1ccccc1 (stereo unspecified)
inactive: [1] 41% | [2] -12.2% | [3] -4.65% | [4] 32.1% | [5] -5.75% | [6] -8.15%

CCCCCCCCC(=O)O (tested in a mixture with another compound)
inactive: [1] 2.3% | [2] 6.75% | [3] 9.95% | [4] 12.7% | [5] 2.85% | [6] 29.1%

O=C(O)C1CC2C3CC(C(=O)O)C(C3)C2C1 (stereo unspecified)
inactive: [1] -15.8% | [2] -24.7% | [3] -5.55% | [4] -1.85% | [5] -10.8% | [6] -13.9%

CCOC(=O)c1c(SC(=O)c2ccc(C(C)(C)C)cc2)n(-c2ccccc2)c(=S)n(-c2ccccc2)c1=O
inactive: [1] 31.1% | [2] 0.55% | [3] 26.8% | [4] 6.45% | [5] 40% | [6] 18.9%

O=Cc1ccnc2ccccc12
inactive: [1] 0.9% | [2] 1% | [3] 6.25% | [4] 4% | [5] -3.55% | [6] 6.85%

CC1(C)CC(Nc2ccccc2)=CC(=Nc2ccccc2)S1
inactive: [1] -13.1% | [2] -11.2% | [3] -3.55% | [4] -25.2% | [5] -32.5% | [6] -14.2%

CCOC(=O)N(C)C
inactive: [1] 18.9% | [2] 12.8% | [3] 3.65% | [4] 11.1% | [5] 12.1% | [6] 8%
